Experimental data from PubChem BioAssay.
Calls of active or inactive are those of the source. Unless noted, how the calls were made is not given here.

Experiments:
[1] = system: Wnt5a (protein binding on small-molecule microarray); experiment: small molecules binding Wnt5a protein – biophysical, small-molecule microarray, 635/667 nm fluorescence, primary screen (AID 1142); conditions: 635 nm fluorescence, higher = more signal;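 further: fluorescence read at 667 nm with signal to noise per printed feature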
[2] = ATP-based viability of Huh7 replicon cells – cell-based, CellTiter-Glo luminescence, basal, 48 h, cytotoxicity control for HCV replication inhibitor project, primary screen (AID 1143); conditions: higher = more signal, called active from +8 up or from −8 down;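 further: Huh7 hepatoma cells carrying a hepatitis C replication reporter with no stimulus; test concentration not given here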
[3] = Pseudomonas biofilm growth suppression – PAO1 strain, BacTiter-Glo luminescence, LB-PBS, primary screen (AID 1144); conditions: P. aeruginosa PAO1 biofilm, 12 h, higher = more signal
[4] = basal CRE-LacZ reporter activity in PC12 – cell-based, unstimulated, primary screen (AID 1145); conditions: no forskolin, luminescence, 4.5 h, higher = more signal, called active from +8 up or from −8 down
[5] = forskolin-driven CRE-LacZ activity in PC12 – cell-based, CRE-LacZ reporter, forskolin-stimulated, primary screen (AID 1146); conditions: luminescence, 4.5 h, higher = more signal, called active from +8 up or from −8 down;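 further: PC12 cells with 6xCRE LacZ reporter stimulated by forskolin 10 µM; beta-galactosidase reporter signal reflecting CREB driven transcription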
[6] = biological target: Streptavidin (Streptomyces avidinii) (UniProt P22629); experiment: compounds binding control protein streptavidin – biophysical, small-molecule microarray, 635/667 nm fluorescence, artefact control for SMM compound annotation, primary screen (AID 1147); conditions: higher = more signal;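 further: signal reflects streptavidin binding to arrayed compounds as a control protein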
[7] = probe aInhba binding on compound microarray – biochemical, small-molecule microarray, 635/667 nm fluorescence, primary screen (AID 1148); conditions: higher = more signal;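 further: score merges 667nm spot fluorescence with signal-to-noise for antibody binding to printed compounds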
[8] = biological target: Torsin-1A (Homo sapiens) (UniProt O14656); experiment: TOR1A wild-type binding on microarray – cell lysate, small-molecule microarray, lysate, 635/667 nm, primary screen (AID 1149); conditions: COS7 hTOR1A-WT lysate, 635 nm fluorescence, higher = more signal
[9] = biological target: Torsin-1A (Homo sapiens) (UniProt O14656); experiment: torsin A mutant lysate binding on microarrays – cell lysate, small-molecule microarray, COS7 lysate, 635/667 nm fluorescence, primary screen (AID 1150); conditions: COS7 hTOR1A mutant lysate, 635 nm fluorescence, higher = more signal;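 further: score pools 667 nm emission and signal to noise measuring lysate protein binding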
[10] = system: Sonic hedgehog protein (Shh); experiment: Sonic hedgehog microarray binding compounds – biochemical, small-molecule microarray, 635/667 nm fluorescence, primary screen (AID 1151); conditions: 635 nm fluorescence, higher = more signal;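 further: Shh protein binding to compounds spotted on small-molecule microarray slides; score combines spot fluorescence intensity with signal-to-noise across triplicate slides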

Sequence of Streptavidin (Streptomyces avidinii) (P22629 whole entry, looked up): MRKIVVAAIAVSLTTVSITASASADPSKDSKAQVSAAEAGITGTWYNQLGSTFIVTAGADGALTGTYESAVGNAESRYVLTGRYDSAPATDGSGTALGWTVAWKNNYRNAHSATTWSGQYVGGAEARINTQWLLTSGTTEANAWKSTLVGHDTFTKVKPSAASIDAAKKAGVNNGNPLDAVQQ
Sequence of Torsin-1A (Homo sapiens) (O14656 whole entry, looked up): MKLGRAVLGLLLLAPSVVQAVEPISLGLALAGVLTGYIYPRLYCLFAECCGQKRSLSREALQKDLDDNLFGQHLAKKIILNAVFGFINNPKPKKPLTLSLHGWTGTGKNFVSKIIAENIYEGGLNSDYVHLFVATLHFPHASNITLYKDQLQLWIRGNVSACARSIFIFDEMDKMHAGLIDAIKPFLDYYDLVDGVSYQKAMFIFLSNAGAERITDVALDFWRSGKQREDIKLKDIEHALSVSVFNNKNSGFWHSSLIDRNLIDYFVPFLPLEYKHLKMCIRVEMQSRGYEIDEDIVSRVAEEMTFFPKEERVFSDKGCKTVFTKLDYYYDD

| SMILES | composite z-score [1] | z-score [2] | z-score [3] | z-score [4] | z-score [5] | composite z-score [6] | composite z-score [7] | composite z-score [8] | composite z-score [9] | composite z-score [10] |
| --- | --- | --- | --- | --- | --- | --- | --- | --- | --- | --- |
| CCCC=C(CCC)[C@@H](NS(=O)(=O)c1ccc(C(F)(F)F)cc1)c1ccccc1 | 0.001 | -1.09 (inactive) | -0.869 (inactive) | -0.565 (inactive) | 1.32 (inactive) | 0.578 | 0.156 | -0.0214 | -0.0562 | 0.108 |
| COc1cc2c(cc1O)C(c1cccs1)N(Cc1cc3c(cc1Br)OCO3)CC2 (stereo not given) | 0.594 | -4.04 (inactive) | 0.582 (inactive) | 0.0924 (inactive) | 0.726 (inactive) | 2.07 | 0.0268 | 0.835 | 1.16 | 0.305 |
| COCCOC(=O)N1C(=O)[C@@]2(c3cc(C#CCNC(N)=O)ccc31)[C@H](C(N)=O)[C@H]1C(=O)O[C@H](c3ccccc3)[C@H](c3ccccc3)N1[C@@H]2c1ccccc1OCCO | 0.273 | 0.406 (inactive) | -0.0139 (inactive) | -0.465 (inactive) | 0.0355 (inactive) | 0.0571 | 0.183 | 0.112 | 0.25 | 0.878 |
| Oc1ccc2cc[n+](Cc3cc4c(cc3Br)OCO4)cc2c1 | -0.388 | -0.501 (inactive) | -0.23 (inactive) | -0.788 (inactive) | -0.639 (inactive) | -0.909 | -0.224 | -0.896 | -0.49 | -0.598 |
| C=C(/C(=C/C[C@H](OC(C)=O)c1ccc(CO)o1)c1cnc2ccccc2c1)C(C)C | 0.473 | 0.27 (inactive) | -1.31 (inactive) | -0.671 (inactive) | 0.647 (inactive) | 1.44 | 0.0528 | 1.27 | 0.269 | 1.65 |
| C=CCC(OC(C)=O)[C@@H]1[C@@H](N(Cc2cc3ccccc3o2)C(=O)Cc2ccc(F)cc2)c2cc(OCCCO)ccc2N1C(=O)Cc1ccc2ccccc2c1 (stereo not given in full) | -0.314 | -0.327 (inactive) | -0.467 (inactive) | 2.08 (inactive) | 0.926 (inactive) | 0.655 | -0.0963 | -1.16 | -0.337 | 0.0162 |
| COCCOC(=O)N1C(=O)[C@@]2(c3cc(C#CC4=CCCCC4)ccc31)[C@H](C(=O)Nc1nc3ccccc3s1)[C@H]1C(=O)O[C@H](c3ccccc3)[C@H](c3ccccc3)N1[C@@H]2c1ccc(O)cc1 | 0.381 | -0.67 (inactive) | 0.288 (inactive) | 0.532 (inactive) | 0.817 (inactive) | 1.25 | -0.0178 | 1.15 | 0.358 | 2.06 |
| [N-]=[N+]=Nc1ccccc1C[C@]1(C(=O)NCCN2CCOCC2)COC(c2ccc(OCCCO)cc2)=N1 | 0.898 | -1.06 (inactive) | 0.783 (inactive) | 0.754 (inactive) | 1.45 (inactive) | 1.25 | 0.0497 | 0.707 | 1.75 | 0.0324 |
| CC(C)=C1C(=O)C(c2ccccc2)=C2CN3C(=O)N(CCc4ccccc4)C(=O)[C@]3(Cc3ccc(C(F)(F)F)cc3)[C@H]21 | -0.199 | -0.28 (inactive) | 0.408 (inactive) | 0.966 (inactive) | 0.96 (inactive) | 0.37 | 0.23 | -0.0473 | -0.336 | -1.18 |
| CCOC(=O)C[C@H]1[C@H](OC(=O)c2ccc(C(=O)c3ccccc3)cc2)[C@@H](NC(=O)C2CCCCC2)c2cc(OCCCO)ccc2N1C(=O)c1ccc2ccccc2n1 | 0.233 | 0.233 (inactive) | -1.09 (inactive) | -0.215 (inactive) | -0.825 (inactive) | 0.731 | -0.0933 | 0.772 | 0.298 | 0.93 |
| COCCOC(=O)N1C(=O)[C@@]2(c3cc(C#CC4=CCCCC4)ccc31)[C@H](c1ccccc1OCCO)N1[C@H](c3ccccc3)[C@H](c3ccccc3)OC(=O)[C@H]1[C@@H]2C(=O)N1CCN(c2ncccn2)CC1 | 0.471 | -4.96 (inactive) | -1.23 (inactive) | -1.28 (inactive) | -0.752 (inactive) | 0.407 | 0.181 | 0.0128 | 0.202 | 0.942 |
| C=CCNC(=O)[C@@H]1[C@H]2C(=O)O[C@H](c3ccccc3)[C@H](c3ccccc3)N2[C@H](c2ccc(O)cc2)[C@@]12C(=O)N(C(=O)OCCOC)c1ccc(C#CC3=CCCCC3)cc12 | 0.432 | -2.12 (inactive) | 0.411 (inactive) | 0.346 (inactive) | -0.0705 (inactive) | 0.268 | 0.0705 | 0.87 | 0.686 | 1.86 |
| O=C(C1N=C(c2ccc(OCCCO)cc2)N(c2ccccc2)O1)N1CCCCC1 (stereo not given) | 0.296 | -0.163 (inactive) | 1.52 (inactive) | 0.0918 (inactive) | 1.91 (inactive) | 1.56 | 0.271 | 0.407 | 0.854 | 0.17 |
| [N-]=[N+]=Nc1ccccc1C[C@@]1(C(N)=O)N=C(c2ccc(OCCCO)cc2)O[C@@H]1c1ccccc1N=[N+]=[N-] | 0.351 | -5.17 (inactive) | -0.0225 (inactive) | -0.207 (inactive) | -1.89 (inactive) | 0.823 | 0.258 | 0.252 | 0.789 | -0.535 |
| CN(C)C(=O)[C@]1(Cc2ccccc2CN=[N+]=[N-])N=C(c2ccc(OCCCO)cc2)O[C@@H]1c1ccccc1 | 0.682 | -5.61 (inactive) | -0.528 (inactive) | 0.502 (inactive) | -0.579 (inactive) | 0.792 | 0.111 | 0.178 | 0.729 | -0.18 |
| CC(C)[Si]1(C(C)C)OCc2cc(C3CC3)nc(-c3ccc(Oc4ccccc4)cc3)c21 | -0.223 | -1.03 (inactive) | -0.823 (inactive) | -0.113 (inactive) | 0.0211 (inactive) | -0.502 | -0.0604 | 0.726 | -1.07 | -0.241 |
| COc1ccc(CCNC(=O)[C@@]2(Sc3ccc(C)cc3)CC(=O)N(Cc3ccccc3C(F)(F)F)[C@@H]2c2ccc(CO)cc2I)cc1 | -0.0049 | -1.53 (inactive) | 1.02 (inactive) | 0.362 (inactive) | 2.7 (inactive) | -0.975 | 0.0714 | -1.13 | -0.702 | -0.649 |
| O=C(NCc1ccc(F)cc1)[C@H]1C[C@H]2C(=O)NCC(=O)N2[C@H]1c1ccc(O)cc1 | 0.205 | -0.764 (inactive) | 0.3 (inactive) | 0.0124 (inactive) | -0.0067 (inactive) | -0.311 | 0.177 | 0.134 | 1.82 | 1.69 |
| CCCC[C@@H]1C[C@H]1[C@@H](NC(=O)c1cccs1)c1ccccc1C(F)(F)F | 0.0098 | -1.37 (inactive) | -1.3 (inactive) | 0.587 (inactive) | 1.4 (inactive) | 2.1 | 0.274 | 0.458 | 0.555 | -0.142 |
| CN(C)C(=O)[C@@]1(Cc2ccccc2CN=[N+]=[N-])N=C(c2ccc(OCCCO)cc2)O[C@H]1c1ccccc1N=[N+]=[N-] | 0.0168 | -4.96 (inactive) | -0.638 (inactive) | 1.74 (inactive) | -1.69 (inactive) | 1.51 | 0.439 | 0.504 | 1.21 | 0.66 |
| CC(C)C(CO)N1C(=O)[C@@H]2[C@H]3C(=O)OCC=C[C@H]3OC23C=CCN(c2ccc(Cl)cc2)C(=O)[C@@H]13 (stereo not given in full) | -0.0632 | -0.755 (inactive) | 2.84 (inactive) | 0.203 (inactive) | -0.652 (inactive) | -0.446 | -0.0987 | -0.677 | -0.377 | -0.339 |
| CCOC(=O)C[C@H]1[C@H](OC(=O)c2ccccc2-c2ccccc2)[C@@H](NC(=O)c2ccc3ccccc3n2)c2cc(OCCCO)ccc2N1C(=O)Cc1ccc(OC)cc1 | 0.0204 | -0.109 (inactive) | 0.485 (inactive) | 1.03 (inactive) | 0.349 (inactive) | -0.0997 | 0.0442 | 0.253 | 0.0746 | 0.336 |
| CCCC#C[Si](O[C@H](CC)c1cn([C@H](C)c2ccccc2)nn1)(C(C)C)C(C)C | 0.0759 | -0.746 (inactive) | -0.616 (inactive) | -0.621 (inactive) | -0.929 (inactive) | -0.121 | 0.143 | 0.575 | 0.95 | 0.275 |
| Cc1ccc(S[C@]2(C(=O)NC(C)C)CC(=O)N(Cc3cc(C(F)(F)F)cc(C(F)(F)F)c3)[C@@H]2c2ccc(CO)cc2)cc1 | 0.0368 | -0.523 (inactive) | 0.0139 (inactive) | 0.0655 (inactive) | 0.832 (inactive) | -1.18 | -0.121 | -1.86 | -1.78 | -0.621 |
| NCCCCCNC(=O)[C@H]1C[C@H]2C(=O)N3CCC[C@H]3C(=O)N2[C@H]1c1cccc(OCCO)c1 | 0.444 | -0.0422 (inactive) | 0.294 (inactive) | 0.143 (inactive) | -0.0024 (inactive) | 0.812 | 0.0792 | 1.05 | 0.264 | 0.148 |
| COCCOC(=O)N1C(=O)[C@@]2(c3cc(C#CCCO)ccc31)[C@H](c1ccc(OCCO)cc1)N1[C@H](c3ccccc3)[C@H](c3ccccc3)OC(=O)[C@H]1[C@@H]2C(=O)Nc1nc2ccccc2s1 | 0.508 | -0.218 (inactive) | 0.56 (inactive) | -0.618 (inactive) | -0.267 (inactive) | 1.13 | 0.358 | 0.266 | 0.0474 | 1.97 |
| COCCCNC(=O)[C@@]1(Sc2ccc(C)cc2)CC(=O)N(C2Cc3ccccc3C2)[C@@H]1c1ccc(CO)cc1 | -0.228 | -4.69 (inactive) | -1.03 (inactive) | 0.685 (inactive) | 1.95 (inactive) | -1.17 | -0.327 | -1.86 | -1.35 | -1.45 |
| O=C1O[C@H](c2ccccc2)[C@H](c2ccccc2)N2[C@H]1[C@@H](C(=O)O)[C@]1(C(=O)Nc3ccc(C#CCCO)cc31)[C@H]2c1ccccc1OCCO | 0.248 | -0.873 (inactive) | -0.352 (inactive) | -0.195 (inactive) | 1.04 (inactive) | -0.18 | -0.0986 | -0.658 | -0.199 | 0.824 |
